# Assay outcomes (PubChem BioAssay)
# Only some compounds are listed: those with a hit (about 19% of all), similar ones and a draw of the others.
# IL-1B inflam inh – qHTS for Inhibitors of Inflammasome Signaling: IL-1-beta AlphaLISA Primary Screen. THP-1 LPS/ATP IL-1B secretion, AlphaLISA, 16 h; stronger effect = lower value. activity change, % at 57.5 µM. actives 4.7% (n = 360,000). AID 743279, 2014; in the data active = activity change below about -50%; inconclusive = mostly about -30% to -49%; note: % is set by controls: 0 for no effect and ±100 for the full control effect
#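 Secreted IL-1B measured by AlphaLISA bead assay after 16 h compound exposure of THP-1 cells; compounds (final up to 57.5 uM) added 1 h before LPS (250 ng/mL) and ATP (1.25 mM) stimulation; lower signal means less secretion.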
# S-ASM inh – Inhibitors of Secretory Acid Sphingomyelinase (S-ASM): qHTS | placental ASM, HMU-PC fluorogenic substrate, 60 min | AID 504937, 2011 | Sphingomyelin phosphodiesterase (Homo sapiens), P17405 | Potency, µM (titrated, usually from 57.5 µM), for inactives: at the highest dose activity change, negative = inhibition, actives largely listed as inhibitors | actives 0.006% (n = 340,000); note: potency is the fitted concentration of half-maximal effect
# Target sequence (P17405 47-631 limits assumed): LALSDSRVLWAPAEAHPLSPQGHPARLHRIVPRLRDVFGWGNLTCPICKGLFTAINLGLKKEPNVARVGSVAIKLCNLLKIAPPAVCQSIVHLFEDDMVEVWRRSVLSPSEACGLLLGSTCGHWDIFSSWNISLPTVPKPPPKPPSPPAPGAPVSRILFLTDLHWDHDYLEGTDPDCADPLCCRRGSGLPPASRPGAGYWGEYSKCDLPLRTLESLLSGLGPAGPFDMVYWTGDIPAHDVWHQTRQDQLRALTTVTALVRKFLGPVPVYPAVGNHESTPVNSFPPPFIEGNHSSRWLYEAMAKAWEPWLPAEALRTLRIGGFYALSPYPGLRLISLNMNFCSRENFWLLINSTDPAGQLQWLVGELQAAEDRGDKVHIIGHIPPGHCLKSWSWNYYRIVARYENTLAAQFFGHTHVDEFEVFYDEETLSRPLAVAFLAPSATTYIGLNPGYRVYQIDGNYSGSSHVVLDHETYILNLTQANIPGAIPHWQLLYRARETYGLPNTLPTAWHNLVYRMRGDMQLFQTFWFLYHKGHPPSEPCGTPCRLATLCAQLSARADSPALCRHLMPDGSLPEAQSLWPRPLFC
#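 qHTS format. ASM enzyme prepared from human placenta hydrolyses the fluorogenic substrate HMU-PC0 (9 uM final) over 60 min at 37 °C after a 10 min compound preincubation.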
# DT40 TDP1 no CPT – qHTS for Inhibitors of human tyrosyl-DNA phosphodiesterase 1 (TDP1): qHTS in cells in absence of CPT; DT40 Tdp1-/- hTDP1 cells, no CPT, ATP luminescence, 48 h; actives 15% (n = 420,000); Potency, µM (top dose mostly 46.2 µM), for the others: at the highest dose activity change, negative = growth inhibition, actives largely listed as inhibitors; note: potency is the fitted concentration of half-maximal effect; % is set by controls: 0 for no effect and ±100 for the full control effect; nearly all actives have a fitted effect of over 55% in size
#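 Seeded 400 DT40-hTDP1 cells/well (vehicle DMSO, no 20 nM CPT); pinned compounds; ≥48 hr at 37 °C; CellTiter-Glo luminescence as viability measure.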
# DT40 TDP1 CPT – qHTS for Inhibitors of human tyrosyl-DNA phosphodiesterase 1 (TDP1): qHTS in cells in presence of CPT; chicken DT40 Tdp1-/-;hTDP1 cells + 20 nM CPT, ATP luminescence, 48 h; Potency, µM (series often up to 46.2 µM), for the others: at the top dose activity change, negative = growth inhibition, most hits filed as inhibitors; AID 686979, 2013; actives 12% (n = 420,000); note: potency is the fitted concentration of half-maximal effect; % is set by controls: 0 for no effect and ±100 for the full control effect; nearly all actives have a fitted effect of over 55% in size
#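 Chicken DT40 Tdp1-/- cells stably complemented with human TDP1 were seeded at 400 cells/well in medium containing 20 nM camptothecin, exposed to pin-transferred compounds, and grown at 37 °C for at least 48 hr. Viability was read as ATP luminescence.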
# HepG2 tox – qHTS for Inhibitors of TGF-b: Cytotox Counterscreen | HepG2 CAGA-GFP viability, ATP luminescence, 18 h | Potency, µM (doses to about 46.1 µM), for inactives: at the top dose activity change, negative = cytotoxicity, hits mostly cytotoxic | actives 0.76% (n = 410,000) | AID 588856, 2011; note: potency is the fitted concentration of half-maximal effect
#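 CellTiter-Glo luminescence gave cytotoxicity after 18 hours at 37 degrees C. The cells were HepG2 CAGA-GFP in 1% FBS DMEM, stimulated with 500 pg/mL TGF-beta after compound addition. %Activity was normalised to no-cell wells (complete cell-killing) and DMSO (no toxicity), and curves were fitted and classified.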
# TGFb inhibitor – qHTS for Inhibitors of TGF-b; HepG2 CAGA-GFP TGF-b/SMAD3 reporter, GFP fluorescence, 18 h; TGF-beta stimulated, 500 pg/mL final; Potency, µM (top dose mostly 46.1 µM), for the others: at the top dose activity, negative = inhibition, hits mostly inhibitors; actives 1.2% (n = 410,000); AID 588855, 2011; note: potency is the fitted concentration of half-maximal effect; % is set by controls: 0 for no effect and ±100 for the full control effect; nearly all actives have a fitted effect of over 65% in size
#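 HEPG2 CAGA-GFP, 1000 cells/well; 2 h settle, 37 C; cpd via pin tool; TGF-b 500 pg/mL final; 18 h, 37 C; GFP imaging ex488/em500-530; %Activity normalised to -TGF-b and +DMSO controls; CRC fit, curve class.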
# The depositor's hits bear a star; i = inactive; ? = inconclusive; · = not tested or not shown; ! = a repeat was not active; [ ] = dose if it differs, or a comment. Unless noted, calls come from the whole dose curve; as a rule, active = well fitted curve in the direction sought with a large enough effect; inconclusive = small, poorly fitted or top-dose-only effect, or another doubt; inactive = no such curve, though single readings can be large; an effect the other way counts as inactive or inconclusive.
SMILES,IL-1B inflam inh,S-ASM inh,DT40 TDP1 no CPT,DT40 TDP1 CPT,HepG2 tox,TGFb inhibitor
COc1cc(NS(C)(=O)=O)ccc1Cc1c2ccccc2nc2ccccc12,·,·,0.16µM*,0.082µM*,·,·
COc1cccc(NC(=O)CN(C)C(=O)c2c(-c3ccccc3)noc2C)c1,0,-1%,-26%,-15%,-1%,-1%
COc1ccc(CCNC(=O)c2ccc3[nH]c(C)c(C)c3c2)cc1OC,·,·,23µM*,?,-33%,-35%
CC(C)CC(=O)Nc1ccc(C(=O)CN2C(=O)NC3(CCOc4ccccc43)C2=O)cc1 (configuration not stated),12,-4%,-95%,18µM*,-27%,-20%
C[C@H](CO)N1C[C@H](C)[C@@H](CN(C)C(=O)NC2CCCCC2)Oc2ncc(Br)cc2C1=O,25,·,-24%,-13%,1%,4%
CC(C)OCCOc1ccc2oc(-c3ccco3)cc(=O)c2c1,-66*,26%,?,-19%,-12%,2%
CCn1c(C)c(C(C)=O)c(N2CCCC2)nc1=S,-11,-1%,-1%,0%,8%,1%
CCOC(=O)[C@]12CCCC=C1N(Cc1ccc3c(c1)OCO3)C(=O)[C@H](CC(=O)NCC1CCCCC1)C2,22,·,?,?,·,·
COc1ccc(O)c(CN2CCC3(CCC(CNC(=O)C4CCCO4)O3)CC2)c1 (configuration not stated),·,·,-1%,0%[9.04 µM],·,·
Cc1ccccc1-c1noc(-c2cccnc2N(C)Cc2ccc(Cl)cc2)n1,·,·,?,?,-14%,-9%
C[C@@H]1CN([C@@H](C)CO)S(=O)(=O)c2ccc(Br)cc2O[C@@H]1CN(C)C(=O)c1ccncc1,12,·,4%,1%,-13%,0%
COc1ccc(CN2CCN(Cc3ccc4ccccc4c3)CC2)cc1OC,?,1%,18µM*,?,-34%,-25%
Cc1cc(C)cc(NCc2nnc3n2CCCCC3)c1,·,·,-5%,-1%,-3%,-8%
c1cnn(-c2nc(N3CCOCC3)nc(N3CCOCC3)n2)c1,?,2%,5.8µM*,6.5µM*,-33%,-8%
O=S(=O)(NCc1ccc(F)cc1)c1ccc(-c2cnc(C3CC3)o2)cc1,8,-2%,10µM*!,18µM*,-19%,?
Cc1onc(-c2c(Cl)cccc2Cl)c1C(=O)c1ccccc1,22,-4%,21µM*,23µM*,-22%,-14%
Cc1cc(C)c2nc(NC(=O)c3ccc([N+](=O)[O-])o3)sc2c1,?,4%,3%,-9%,-18%,18%
C=CCC[C@@H](Cc1ccc(F)cc1)C(=O)OC[C@H](Cc1c[nH]c2ccccc12)NC(=O)[C@H](CC=C)CC(=O)NCCO,-57*,-5%,?,?,-106%,?
CCCN1CCN(CCCNC(=O)Cn2c(-c3cccs3)cc3ccccc32)CC1,·,·,?,?,-16%,1%
CCOC(=O)Cn1nc(C)cc1NC(=O)c1cccnc1,19,4%,-1%,13%,0%,-9%
